The results in this text go back to PMC7862700, “An all-to-all approach to the identification of sequence-specific readers for epigenetic DNA modifications on cytosine”.

What all share (test): DAPPL (digital affinity profiling via proximity ligation, sequencing); 10 mM Tris-HCl pH 7.5, 50 mM NaCl, 1 mM DTT, 4% glycerol, room temperature, 30 min; GST-TFs on glutathione beads, 16-mer random dsDNA library, 0.1% formaldehyde crosslink after washing; high values mean tight binding
Common to all, as to settings: protein: recombinant; tags: N-terminal GST; dsDNA, one strand shown

Assay [1] addresses T1, FLI1 (Homo sapiens, UniProt Q01543 1-452).
T1 sequence: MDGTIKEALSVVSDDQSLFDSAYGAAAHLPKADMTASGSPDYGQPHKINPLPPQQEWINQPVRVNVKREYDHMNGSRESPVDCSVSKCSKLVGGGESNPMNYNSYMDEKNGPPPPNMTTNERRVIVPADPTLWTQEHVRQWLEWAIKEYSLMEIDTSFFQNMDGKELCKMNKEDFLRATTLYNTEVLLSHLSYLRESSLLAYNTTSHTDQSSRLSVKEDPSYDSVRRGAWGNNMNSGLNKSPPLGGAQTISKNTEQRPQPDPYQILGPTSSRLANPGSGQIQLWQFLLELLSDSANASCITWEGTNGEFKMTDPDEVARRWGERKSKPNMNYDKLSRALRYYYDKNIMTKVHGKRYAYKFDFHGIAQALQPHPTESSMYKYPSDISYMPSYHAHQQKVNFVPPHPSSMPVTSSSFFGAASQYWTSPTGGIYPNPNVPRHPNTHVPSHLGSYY
In short, it runs like this: (§1)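 Binding signal is defined as a hexamer's read frequency for one factor over its frequency for the tag-only sample. To obtain reads, GST-fused human transcription factors were expressed in yeast, captured on glutathione beads, barcoded with DNA and pooled with that sample. Pools met 200 nmole of a 16-mer random double-stranded DNA library in Tris/NaCl/DTT/glycerol buffer for 30 min at room temperature before washing, 0.1% formaldehyde crosslinking, proximity ligation (BsaI/T4 ligase, 1 h, 37 °C), PCR and Illumina NextSeq500 sequencing.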

For assay [2], the target named is T2, ELK1 (Homo sapiens, UniProt P19419 1-428).
T2 sequence: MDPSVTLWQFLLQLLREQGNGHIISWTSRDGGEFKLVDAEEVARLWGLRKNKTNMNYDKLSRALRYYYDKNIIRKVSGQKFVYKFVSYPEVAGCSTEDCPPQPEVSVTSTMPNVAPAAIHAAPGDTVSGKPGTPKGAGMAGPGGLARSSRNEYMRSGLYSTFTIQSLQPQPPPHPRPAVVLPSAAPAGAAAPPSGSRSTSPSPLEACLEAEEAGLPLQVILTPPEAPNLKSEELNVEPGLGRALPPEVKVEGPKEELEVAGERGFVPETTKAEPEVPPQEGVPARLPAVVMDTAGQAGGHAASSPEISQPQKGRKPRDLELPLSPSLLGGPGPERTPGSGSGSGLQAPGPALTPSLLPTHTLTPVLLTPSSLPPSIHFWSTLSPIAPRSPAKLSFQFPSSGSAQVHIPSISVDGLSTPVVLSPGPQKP
In short, it runs like this: as §1

Assay [3] addresses T3, GABPA (Homo sapiens, UniProt Q06546 1-454).
T3 sequence: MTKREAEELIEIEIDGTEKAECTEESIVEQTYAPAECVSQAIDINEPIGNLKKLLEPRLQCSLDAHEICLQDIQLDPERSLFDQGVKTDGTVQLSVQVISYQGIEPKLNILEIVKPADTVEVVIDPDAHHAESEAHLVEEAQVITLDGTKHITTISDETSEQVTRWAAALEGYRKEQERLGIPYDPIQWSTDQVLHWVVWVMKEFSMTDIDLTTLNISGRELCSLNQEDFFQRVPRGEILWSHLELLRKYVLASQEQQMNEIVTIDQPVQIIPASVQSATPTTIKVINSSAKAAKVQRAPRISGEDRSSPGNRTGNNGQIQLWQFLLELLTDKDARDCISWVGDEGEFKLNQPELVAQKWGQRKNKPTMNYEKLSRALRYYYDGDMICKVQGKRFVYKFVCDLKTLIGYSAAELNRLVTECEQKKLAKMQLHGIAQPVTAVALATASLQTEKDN
In short, it runs like this:
as §1

The target in assay [4] is T4, ERG (Homo sapiens, UniProt P11308 1-479).
T4 sequence: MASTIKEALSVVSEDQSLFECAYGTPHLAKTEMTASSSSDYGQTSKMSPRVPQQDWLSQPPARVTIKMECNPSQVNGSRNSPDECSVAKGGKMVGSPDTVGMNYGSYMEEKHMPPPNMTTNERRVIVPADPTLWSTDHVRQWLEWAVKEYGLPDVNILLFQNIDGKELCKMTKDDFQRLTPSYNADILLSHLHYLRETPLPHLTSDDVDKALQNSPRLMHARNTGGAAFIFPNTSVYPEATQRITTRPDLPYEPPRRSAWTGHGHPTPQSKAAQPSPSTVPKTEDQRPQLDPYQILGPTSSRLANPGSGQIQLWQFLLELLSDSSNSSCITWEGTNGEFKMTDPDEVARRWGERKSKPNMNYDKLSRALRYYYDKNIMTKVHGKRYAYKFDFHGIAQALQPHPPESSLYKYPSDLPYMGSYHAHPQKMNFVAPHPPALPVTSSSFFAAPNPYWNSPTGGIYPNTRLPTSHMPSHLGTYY
In short, it runs like this:
as §1

In assay [5] the target is ELF1 (Homo sapiens, UniProt P32519 1-619). In short, it runs like this:
as §1

Assay [6] concerns the target T5, EHF (Homo sapiens, UniProt Q9NZC4 1-300).
T5 sequence: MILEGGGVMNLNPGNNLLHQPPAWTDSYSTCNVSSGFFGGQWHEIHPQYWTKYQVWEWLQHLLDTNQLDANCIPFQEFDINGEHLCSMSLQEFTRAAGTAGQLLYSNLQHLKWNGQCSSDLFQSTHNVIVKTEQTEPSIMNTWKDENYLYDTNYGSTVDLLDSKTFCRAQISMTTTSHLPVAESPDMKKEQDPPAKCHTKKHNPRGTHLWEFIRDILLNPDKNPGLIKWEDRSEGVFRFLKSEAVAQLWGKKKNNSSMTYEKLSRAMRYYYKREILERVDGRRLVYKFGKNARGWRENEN
The method, boiled down:
as §1

Assay [7] has as its target SPI1 (Homo sapiens, UniProt P17947 1-270). The method, boiled down:
as §1

The target in assay [8] is SPIB (Homo sapiens, UniProt Q01892 1-262). The method, boiled down:
as §1

Assay [9] concerns the target T6, ELK3 (Homo sapiens, UniProt P41970 1-407).
T6 sequence: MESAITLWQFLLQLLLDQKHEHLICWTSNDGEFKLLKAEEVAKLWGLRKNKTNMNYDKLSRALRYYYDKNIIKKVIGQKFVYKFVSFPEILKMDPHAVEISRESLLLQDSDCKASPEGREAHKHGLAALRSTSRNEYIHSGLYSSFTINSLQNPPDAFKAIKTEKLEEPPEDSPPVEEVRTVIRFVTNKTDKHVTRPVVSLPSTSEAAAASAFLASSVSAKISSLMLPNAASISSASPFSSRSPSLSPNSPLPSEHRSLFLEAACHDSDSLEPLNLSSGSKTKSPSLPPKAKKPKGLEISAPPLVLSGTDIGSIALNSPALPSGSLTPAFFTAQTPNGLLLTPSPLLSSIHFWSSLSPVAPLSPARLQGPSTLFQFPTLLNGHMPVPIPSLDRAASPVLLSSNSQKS
The method, boiled down:
as §1

Chain of ELF1 (P32519 whole entry): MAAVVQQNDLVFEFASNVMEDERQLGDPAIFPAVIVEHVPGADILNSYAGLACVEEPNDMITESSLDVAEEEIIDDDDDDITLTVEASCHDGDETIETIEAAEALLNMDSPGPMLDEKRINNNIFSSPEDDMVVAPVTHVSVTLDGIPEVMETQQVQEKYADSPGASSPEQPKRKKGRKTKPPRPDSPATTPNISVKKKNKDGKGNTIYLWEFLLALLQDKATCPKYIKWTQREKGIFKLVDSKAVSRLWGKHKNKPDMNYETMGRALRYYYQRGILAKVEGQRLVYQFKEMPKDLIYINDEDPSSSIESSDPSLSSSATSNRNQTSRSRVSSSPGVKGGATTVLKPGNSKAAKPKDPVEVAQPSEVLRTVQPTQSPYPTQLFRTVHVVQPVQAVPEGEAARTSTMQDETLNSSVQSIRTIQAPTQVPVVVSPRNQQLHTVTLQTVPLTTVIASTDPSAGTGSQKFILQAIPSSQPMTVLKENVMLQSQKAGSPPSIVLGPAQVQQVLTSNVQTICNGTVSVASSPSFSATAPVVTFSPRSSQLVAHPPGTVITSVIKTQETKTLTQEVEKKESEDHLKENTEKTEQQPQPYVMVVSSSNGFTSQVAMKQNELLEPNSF
Chain of SPIB (Q01892 whole entry): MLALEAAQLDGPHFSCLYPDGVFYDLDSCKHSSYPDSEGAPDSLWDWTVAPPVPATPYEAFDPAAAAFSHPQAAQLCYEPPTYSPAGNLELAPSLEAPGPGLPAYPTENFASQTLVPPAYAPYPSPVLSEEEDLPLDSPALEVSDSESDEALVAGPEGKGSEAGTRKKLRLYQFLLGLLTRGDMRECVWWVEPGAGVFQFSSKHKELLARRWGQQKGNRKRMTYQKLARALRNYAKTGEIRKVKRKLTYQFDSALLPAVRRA

As for TTTTAC, the binding signal was 1.45 fold enrichment (6-mer frequency, TF over GST control) in assay [1]; 1.27 fold enrichment (6-mer frequency, TF over GST control) in assay [2]; 1.33 fold enrichment (6-mer frequency, TF over GST control) in assay [3]; 1.3 fold enrichment (6-mer frequency, TF over GST control) in [4]; 1.39 fold enrichment (6-mer frequency, TF over GST control) in assay [5]; 1.45 fold enrichment (6-mer frequency, TF over GST control) in assay [6]. Moreover, the binding signal in assay [7] is 1.37 fold enrichment (6-mer frequency, TF over GST control); in assay [8] it was 1.4 fold enrichment (6-mer frequency, TF over GST control); in assay [9], 1.39 fold enrichment (6-mer frequency, TF over GST control).
Consider TTAACT, for which the binding signal in assay [1] was 1.18 fold enrichment (6-mer frequency, TF over GST control); in assay [2], 1.14 fold enrichment (6-mer frequency, TF over GST control); in assay [3] it was 1.15 fold enrichment (6-mer frequency, TF over GST control); in assay [4], 1.17 fold enrichment (6-mer frequency, TF over GST control); in [5], 1.27 fold enrichment (6-mer frequency, TF over GST control); in [6], 1.1 fold enrichment (6-mer frequency, TF over GST control). The binding signal in assay [7] is 1.23 fold enrichment (6-mer frequency, TF over GST control); in assay [8], 1.21 fold enrichment (6-mer frequency, TF over GST control); in assay [9], 1.19 fold enrichment (6-mer frequency, TF over GST control).
As to TCCGAA, the binding signal in assay [1] was 1.35 fold enrichment (6-mer frequency, TF over GST control); in assay [2] it was 1.28 fold enrichment (6-mer frequency, TF over GST control); in [3] it was 1.37 fold enrichment (6-mer frequency, TF over GST control); in [4] it was 1.3 fold enrichment (6-mer frequency, TF over GST control); in assay [5], 1.23 fold enrichment (6-mer frequency, TF over GST control); in [6], 1.41 fold enrichment (6-mer frequency, TF over GST control). Moreover, the binding signal in assay [7] is 1.25 fold enrichment (6-mer frequency, TF over GST control); in [8], 1.44 fold enrichment (6-mer frequency, TF over GST control); in assay [9] it was 1.18 fold enrichment (6-mer frequency, TF over GST control).
On to AACGAT, for which the binding signal in assay [1] is 1.28 fold enrichment (6-mer frequency, TF over GST control); in assay [2], 1.16 fold enrichment (6-mer frequency, TF over GST control); in assay [3] it was 1.13 fold enrichment (6-mer frequency, TF over GST control); in assay [4], 1.21 fold enrichment (6-mer frequency, TF over GST control); in assay [5], 1.24 fold enrichment (6-mer frequency, TF over GST control); in assay [6], 1.17 fold enrichment (6-mer frequency, TF over GST control). In addition, the binding signal is 1.17 fold enrichment (6-mer frequency, TF over GST control) in assay [7]; 1.21 fold enrichment (6-mer frequency, TF over GST control) in assay [8]; 1.24 fold enrichment (6-mer frequency, TF over GST control) in assay [9].
In the case of TACAGA, the binding signal in [1] was 1.08 fold enrichment (6-mer frequency, TF over GST control); in assay [2], 1.14 fold enrichment (6-mer frequency, TF over GST control); in [3], 1.25 fold enrichment (6-mer frequency, TF over GST control); in [4] it was 1.11 fold enrichment (6-mer frequency, TF over GST control); in assay [5], 1.14 fold enrichment (6-mer frequency, TF over GST control); in assay [6], 1.11 fold enrichment (6-mer frequency, TF over GST control). Besides, the binding signal in assay [7] was 1.13 fold enrichment (6-mer frequency, TF over GST control); in assay [8], 1.16 fold enrichment (6-mer frequency, TF over GST control); in assay [9], 1.06 fold enrichment (6-mer frequency, TF over GST control).
As to TTGACT, the binding signal in assay [1] was 1.19 fold enrichment (6-mer frequency, TF over GST control); in assay [2], 1.19 fold enrichment (6-mer frequency, TF over GST control); in [3], 1.15 fold enrichment (6-mer frequency, TF over GST control); in assay [4], 1.18 fold enrichment (6-mer frequency, TF over GST control); in assay [5], 1.15 fold enrichment (6-mer frequency, TF over GST control); in [6], 1.06 fold enrichment (6-mer frequency, TF over GST control). Moreover, the binding signal in assay [7] is 1.19 fold enrichment (6-mer frequency, TF over GST control); in assay [8], 1.18 fold enrichment (6-mer frequency, TF over GST control); in assay [9], 1.03 fold enrichment (6-mer frequency, TF over GST control).
TTTATC: the binding signal in assay [1] is 1.25 fold enrichment (6-mer frequency, TF over GST control); in assay [2] it was 1.27 fold enrichment (6-mer frequency, TF over GST control); in [3], 1.25 fold enrichment (6-mer frequency, TF over GST control); in assay [4], 1.22 fold enrichment (6-mer frequency, TF over GST control); in [5], 1.21 fold enrichment (6-mer frequency, TF over GST control); in assay [6], 1.36 fold enrichment (6-mer frequency, TF over GST control). In addition, the binding signal in assay [7] is 1.26 fold enrichment (6-mer frequency, TF over GST control); in assay [8] it was 1.28 fold enrichment (6-mer frequency, TF over GST control); in [9], 1.37 fold enrichment (6-mer frequency, TF over GST control).
Consider AATTAC, for which the binding signal in assay [1] was 1.24 fold enrichment (6-mer frequency, TF over GST control); in [2], 1.19 fold enrichment (6-mer frequency, TF over GST control); in assay [3], 1.26 fold enrichment (6-mer frequency, TF over GST control); in [4], 1.25 fold enrichment (6-mer frequency, TF over GST control); in [5], 1.26 fold enrichment (6-mer frequency, TF over GST control); in [6] it was 1.33 fold enrichment (6-mer frequency, TF over GST control). The binding signal in assay [7] was 1.35 fold enrichment (6-mer frequency, TF over GST control); in assay [8], 1.35 fold enrichment (6-mer frequency, TF over GST control); in [9] it was 1.24 fold enrichment (6-mer frequency, TF over GST control).
